Targets with the largest changes are over-represented here; the source holds about 21,000 in all.
Tests used:
compound 10 = compound: Cc1cc(ccc1-c1ccccc1)C(=O)N1CCCN(CC1)C(=O)CCl [compound 10]; experiment: probe-labelled cysteine peptide fold change vs DMSO (competition) (log2 fold change); higher = less target engagement (more negative = stronger competition); conditions: THP-1, incubation time: 4 h
[1] = compound: CC1Cc2ccccc2N1C(=O)C1CCCN(C1)C(=O)CCl (mixture of isomers) [TRIM25 ligand 11 (diastereomer mixture)]; experiment: as above; conditions: THP-1, incubation time: 4 h

Sequence of UniProt Q9H0D6 (Q9H0D6 whole entry, looked up): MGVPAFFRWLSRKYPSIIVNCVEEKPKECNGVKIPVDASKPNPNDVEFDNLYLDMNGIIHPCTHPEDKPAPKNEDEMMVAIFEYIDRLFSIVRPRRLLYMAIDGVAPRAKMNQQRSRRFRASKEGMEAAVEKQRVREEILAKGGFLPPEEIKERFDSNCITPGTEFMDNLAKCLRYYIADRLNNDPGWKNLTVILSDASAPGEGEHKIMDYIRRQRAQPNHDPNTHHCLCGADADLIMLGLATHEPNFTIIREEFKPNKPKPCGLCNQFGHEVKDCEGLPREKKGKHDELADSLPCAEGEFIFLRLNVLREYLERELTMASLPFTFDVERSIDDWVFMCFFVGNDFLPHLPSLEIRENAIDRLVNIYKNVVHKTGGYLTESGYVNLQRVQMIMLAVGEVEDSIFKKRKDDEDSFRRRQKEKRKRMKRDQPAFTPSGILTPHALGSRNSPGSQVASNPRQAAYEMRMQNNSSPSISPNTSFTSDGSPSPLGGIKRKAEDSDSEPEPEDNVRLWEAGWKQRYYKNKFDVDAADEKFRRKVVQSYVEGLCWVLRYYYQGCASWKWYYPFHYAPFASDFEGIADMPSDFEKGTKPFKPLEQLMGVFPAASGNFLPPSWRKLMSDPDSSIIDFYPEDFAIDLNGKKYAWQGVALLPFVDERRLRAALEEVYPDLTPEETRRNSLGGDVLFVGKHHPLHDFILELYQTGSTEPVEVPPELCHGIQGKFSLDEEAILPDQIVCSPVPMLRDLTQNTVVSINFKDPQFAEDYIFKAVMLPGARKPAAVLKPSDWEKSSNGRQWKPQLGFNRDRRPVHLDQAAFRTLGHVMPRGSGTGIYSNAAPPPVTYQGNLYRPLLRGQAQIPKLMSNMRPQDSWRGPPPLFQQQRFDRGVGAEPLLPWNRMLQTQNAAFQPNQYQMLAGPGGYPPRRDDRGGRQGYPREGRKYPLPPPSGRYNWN
Sequence of UniProt Q8TF39 (Q8TF39 whole entry): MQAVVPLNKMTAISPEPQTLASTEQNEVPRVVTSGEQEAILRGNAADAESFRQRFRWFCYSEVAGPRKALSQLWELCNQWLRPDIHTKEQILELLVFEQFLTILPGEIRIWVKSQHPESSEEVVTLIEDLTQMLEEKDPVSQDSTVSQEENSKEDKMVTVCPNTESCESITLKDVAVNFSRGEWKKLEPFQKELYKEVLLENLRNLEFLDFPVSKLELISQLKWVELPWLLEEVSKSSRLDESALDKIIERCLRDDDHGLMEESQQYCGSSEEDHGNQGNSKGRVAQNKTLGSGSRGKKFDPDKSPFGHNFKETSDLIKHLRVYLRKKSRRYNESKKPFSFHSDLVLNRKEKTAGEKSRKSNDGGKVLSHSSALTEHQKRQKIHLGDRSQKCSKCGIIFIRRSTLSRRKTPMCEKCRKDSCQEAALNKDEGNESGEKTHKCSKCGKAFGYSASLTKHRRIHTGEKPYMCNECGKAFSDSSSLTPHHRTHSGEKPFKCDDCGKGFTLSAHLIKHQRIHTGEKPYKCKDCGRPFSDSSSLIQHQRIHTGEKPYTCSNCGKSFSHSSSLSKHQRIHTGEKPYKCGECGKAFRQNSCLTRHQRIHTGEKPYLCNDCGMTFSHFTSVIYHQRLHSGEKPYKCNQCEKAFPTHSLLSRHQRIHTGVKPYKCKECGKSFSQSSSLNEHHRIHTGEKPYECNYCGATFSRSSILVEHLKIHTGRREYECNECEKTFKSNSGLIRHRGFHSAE
Sequence of UniProt Q9NRG9 (Q9NRG9 whole entry, looked up): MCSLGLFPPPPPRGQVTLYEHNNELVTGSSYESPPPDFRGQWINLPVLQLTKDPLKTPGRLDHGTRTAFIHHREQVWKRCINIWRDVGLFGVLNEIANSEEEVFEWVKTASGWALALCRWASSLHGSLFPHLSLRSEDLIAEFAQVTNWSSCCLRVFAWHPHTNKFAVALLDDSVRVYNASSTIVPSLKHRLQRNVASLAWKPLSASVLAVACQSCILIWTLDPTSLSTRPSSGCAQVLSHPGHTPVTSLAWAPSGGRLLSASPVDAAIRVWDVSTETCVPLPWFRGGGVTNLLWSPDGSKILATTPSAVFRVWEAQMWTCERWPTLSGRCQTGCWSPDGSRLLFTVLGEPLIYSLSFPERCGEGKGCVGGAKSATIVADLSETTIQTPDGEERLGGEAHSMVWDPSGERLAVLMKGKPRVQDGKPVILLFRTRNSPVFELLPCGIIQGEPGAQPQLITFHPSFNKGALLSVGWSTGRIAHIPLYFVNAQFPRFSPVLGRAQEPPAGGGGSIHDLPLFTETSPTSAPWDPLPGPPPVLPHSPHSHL
Sequence of UniProt Q9H8G1 (Q9H8G1 whole entry): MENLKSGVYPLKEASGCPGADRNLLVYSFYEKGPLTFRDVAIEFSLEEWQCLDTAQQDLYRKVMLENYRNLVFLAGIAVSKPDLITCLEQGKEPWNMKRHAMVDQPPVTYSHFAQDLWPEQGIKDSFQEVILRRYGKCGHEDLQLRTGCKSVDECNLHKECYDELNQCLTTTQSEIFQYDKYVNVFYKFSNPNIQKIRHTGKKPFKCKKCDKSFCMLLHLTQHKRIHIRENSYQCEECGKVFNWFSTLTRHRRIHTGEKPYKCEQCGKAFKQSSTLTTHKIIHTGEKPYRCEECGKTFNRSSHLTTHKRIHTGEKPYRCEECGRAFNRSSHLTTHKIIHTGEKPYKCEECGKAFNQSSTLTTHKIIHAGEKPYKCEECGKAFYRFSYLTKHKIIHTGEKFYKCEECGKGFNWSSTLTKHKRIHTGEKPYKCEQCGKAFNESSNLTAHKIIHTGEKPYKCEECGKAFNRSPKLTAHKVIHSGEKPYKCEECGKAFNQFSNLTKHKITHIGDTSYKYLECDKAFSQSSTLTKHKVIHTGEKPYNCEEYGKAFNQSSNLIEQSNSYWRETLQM
Sequence of UniProt P49588 (P49588 whole entry, looked up): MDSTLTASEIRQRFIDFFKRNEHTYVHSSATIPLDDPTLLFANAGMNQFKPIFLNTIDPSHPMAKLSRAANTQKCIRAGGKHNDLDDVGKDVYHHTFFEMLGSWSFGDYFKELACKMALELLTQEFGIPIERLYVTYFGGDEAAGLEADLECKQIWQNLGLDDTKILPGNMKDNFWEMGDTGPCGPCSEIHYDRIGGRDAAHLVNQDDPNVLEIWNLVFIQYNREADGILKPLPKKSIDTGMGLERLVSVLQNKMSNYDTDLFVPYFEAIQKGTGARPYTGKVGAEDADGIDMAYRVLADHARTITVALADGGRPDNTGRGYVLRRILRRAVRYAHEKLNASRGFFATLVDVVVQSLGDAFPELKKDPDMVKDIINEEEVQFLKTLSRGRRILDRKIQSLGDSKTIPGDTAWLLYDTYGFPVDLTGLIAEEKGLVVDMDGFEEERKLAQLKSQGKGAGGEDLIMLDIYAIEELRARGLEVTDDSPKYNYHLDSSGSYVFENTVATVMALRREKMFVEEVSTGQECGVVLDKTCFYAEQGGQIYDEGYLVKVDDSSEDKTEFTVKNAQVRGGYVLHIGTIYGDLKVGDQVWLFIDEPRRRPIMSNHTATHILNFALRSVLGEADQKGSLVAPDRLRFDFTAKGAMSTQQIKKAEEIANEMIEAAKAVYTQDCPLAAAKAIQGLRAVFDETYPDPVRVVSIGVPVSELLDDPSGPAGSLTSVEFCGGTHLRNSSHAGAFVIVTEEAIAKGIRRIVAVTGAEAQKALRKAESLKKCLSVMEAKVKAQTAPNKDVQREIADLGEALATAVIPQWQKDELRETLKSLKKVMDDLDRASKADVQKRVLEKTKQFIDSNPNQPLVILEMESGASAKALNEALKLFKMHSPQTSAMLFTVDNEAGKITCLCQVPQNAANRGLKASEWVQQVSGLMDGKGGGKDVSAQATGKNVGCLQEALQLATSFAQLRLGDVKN
Sequence of UniProt P25490 (P25490 whole entry, looked up): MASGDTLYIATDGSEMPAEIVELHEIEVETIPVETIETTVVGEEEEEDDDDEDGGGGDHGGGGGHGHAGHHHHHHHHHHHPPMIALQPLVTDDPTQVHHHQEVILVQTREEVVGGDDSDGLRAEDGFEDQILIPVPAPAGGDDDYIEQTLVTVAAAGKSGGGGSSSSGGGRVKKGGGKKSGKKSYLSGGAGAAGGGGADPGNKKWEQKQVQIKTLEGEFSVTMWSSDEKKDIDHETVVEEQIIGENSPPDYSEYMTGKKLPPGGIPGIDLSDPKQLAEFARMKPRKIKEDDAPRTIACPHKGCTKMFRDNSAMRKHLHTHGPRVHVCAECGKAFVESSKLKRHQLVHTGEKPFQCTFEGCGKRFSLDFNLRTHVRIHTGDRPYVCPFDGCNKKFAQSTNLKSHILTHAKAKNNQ
Sequence of UniProt Q96K80 (Q96K80 whole entry, looked up): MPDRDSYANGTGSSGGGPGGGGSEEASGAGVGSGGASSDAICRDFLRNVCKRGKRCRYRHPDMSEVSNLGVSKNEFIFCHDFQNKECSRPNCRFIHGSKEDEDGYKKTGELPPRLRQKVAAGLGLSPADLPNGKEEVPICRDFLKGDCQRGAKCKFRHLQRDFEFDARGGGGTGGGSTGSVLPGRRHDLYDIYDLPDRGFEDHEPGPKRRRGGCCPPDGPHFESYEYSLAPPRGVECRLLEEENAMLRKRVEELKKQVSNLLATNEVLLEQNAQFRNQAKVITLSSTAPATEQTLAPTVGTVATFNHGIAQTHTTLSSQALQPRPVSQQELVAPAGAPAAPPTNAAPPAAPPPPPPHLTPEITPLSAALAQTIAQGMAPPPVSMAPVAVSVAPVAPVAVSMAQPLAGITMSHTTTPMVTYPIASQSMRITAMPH
Sequence of UniProt P55263 (P55263 whole entry, looked up): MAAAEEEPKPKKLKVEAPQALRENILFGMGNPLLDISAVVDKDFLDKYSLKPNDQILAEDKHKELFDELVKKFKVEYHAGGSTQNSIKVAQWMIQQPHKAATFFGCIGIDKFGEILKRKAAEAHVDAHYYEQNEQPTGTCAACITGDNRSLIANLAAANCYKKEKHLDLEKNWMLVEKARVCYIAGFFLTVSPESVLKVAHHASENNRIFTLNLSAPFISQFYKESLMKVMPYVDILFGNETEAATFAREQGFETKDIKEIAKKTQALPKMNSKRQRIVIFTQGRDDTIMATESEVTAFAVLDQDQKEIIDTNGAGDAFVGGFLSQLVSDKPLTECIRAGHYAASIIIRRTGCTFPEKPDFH

Target	probe-labelled cysteine peptide fold change (compound 10; 10 µM)	probe-labelled cysteine peptide fold change (compound 10; 50 µM)	probe-labelled cysteine peptide fold change ([1]; 10 µM)	probe-labelled cysteine peptide fold change ([1]; 50 µM)
ZC3H10_Q96K80_140_EEVPICR (UniProt Q96K80)	-0.106	0.152		
XRN2_Q9H0D6_715_HHPLHDFILELYQTGSTEPVEVPPELCHGIQGK (UniProt Q9H0D6)	-0.0366	0.0175		
ADK_P55263_160_SLIANLAAANCYKK (UniProt P55263)			-0.669	-0.408
ACTL6A_O96019_152_LTELMFEHYNIPAFFLCK (UniProt O96019)			-0.0461	0.0154
ZNF430_Q9H8G1_138_CGHEDLQLR (UniProt Q9H8G1)	-0.195	-0.412		
ZFYVE19_Q96K21_435_CAGCDGDLFCAR (UniProt Q96K21)	0.0027	-0.124		
YY1_P25490_390_IHTGDRPYVCPFDGCNK (UniProt P25490)	0.136	0.715		
AAAS_Q9NRG9_335_CQTGCWSPDGSR (UniProt Q9NRG9)			0.605	-0.129
WDR48_Q8TAF3_366_GGASIIQCHILNDKR (UniProt Q8TAF3)	0.239	-0.0402		
ZNF483_Q8TF39_392_IHLGDRSQKCSK (UniProt Q8TF39)	-0.0771	-0.64		
WDR47_O94967_672_GSIYCVAWSPCGQLLATGSNDK (UniProt O94967)	-0.439	-1.25		
ACTN4_O43707_879_RELPPDQAEYCIAR (UniProt O43707)			0.0491	0.0892
AARS_P49588_184+187_DNFWEMGDTGPCGPCSEIHYDR (UniProt P49588)			0.105	-0.0756
ADD2_P35612_224_CIIHLHTPATAAVSAMK (UniProt P35612)			-0.0204	-0.168
